Measurements reported in PubChem BioAssay AID1159580 (chemical genetic matrix, 2015).
Screen size: about 5,500 compounds; about 2,000 (36%) were called active. Roughly 18% stayed inconclusive and do not appear here. Rule as the data show it: active = normalized growth mostly below about 0.91 (no sharp cut-off); inconclusive = no clear call, values can overlap the other calls; inactive = mostly above about 0.92. Some of the results follow.

Experiment: chemical genetic growth profiling, strain panel (AID 1159580);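 also: tested at 20 µM; growth read once vehicle control cultures reached saturation at 30 °C; 1 = growth at the plate median or of vehicle wells; lower values mean less growth of the strain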
Conditions: growth OD
[1] = S. cerevisiae deletion strains, locus YDL101C, strain DUN1, stronger effect = lower value
[2] = S. cerevisiae deletion strains, locus YHR030C, strain SLT2, stronger effect = lower value
[3] = S. cerevisiae deletion strains, locus YJR075W, strain HOC1, stronger effect = lower value
[4] = S. cerevisiae deletion strains, locus YMR263W, strain SAP30, stronger effect = lower value
[5] = S. cerevisiae deletion strains, locus YNL153C, strain GIM3, stronger effect = lower value
[6] = S. cerevisiae deletion strains, locus YNL322C, strain KRE1, stronger effect = lower value
[7] = S. cerevisiae deletion strains, locus YPL241C, strain CIN2, stronger effect = lower value
[8] = S. cerevisiae deletion strains, locus YAR019C, strain CDC15, stronger effect = lower value
[9] = S. cerevisiae deletion strains, locus YBL105C, strain PKC1, stronger effect = lower value
[10] = S. cerevisiae deletion strains, locus YBR135W, strain CKS1, stronger effect = lower value
[11] = S. cerevisiae deletion strains, locus YBR136W, strain MEC1, stronger effect = lower value
[12] = S. cerevisiae deletion strains, locus YBR160W, strain CDC28, stronger effect = lower value
[13] = S. cerevisiae deletion strains, locus YDL017W, strain CDC7, stronger effect = lower value
[14] = S. cerevisiae deletion strains, locus YDL028C, strain MPS1, stronger effect = lower value
[15] = S. cerevisiae deletion strains, locus YDL108W, strain KIN28, stronger effect = lower value
[16] = S. cerevisiae deletion strains, locus YDL132W, strain cdc53, stronger effect = lower value
[17] = S. cerevisiae deletion strains, locus YDL214C, strain PRR2, stronger effect = lower value
[18] = S. cerevisiae deletion strains, locus YDR052C, strain DBF4, stronger effect = lower value
[19] = S. cerevisiae deletion strains, locus YDR054C, strain cdc34, stronger effect = lower value
[20] = S. cerevisiae deletion strains, locus YDR226W, strain ADK1, stronger effect = lower value
[21] = S. cerevisiae deletion strains, locus YDR477W, strain SNF1, stronger effect = lower value
[22] = S. cerevisiae deletion strains, locus YER123W, strain YCK3, stronger effect = lower value
[23] = S. cerevisiae deletion strains, locus YER133W, strain GLC7, stronger effect = lower value
[24] = S. cerevisiae deletion strains, locus YFL009W, strain cdc4, stronger effect = lower value
[25] = S. cerevisiae deletion strains, locus YFL029C, strain CAK1, stronger effect = lower value
[26] = S. cerevisiae deletion strains, locus YFR003C, strain YPI1, stronger effect = lower value
[27] = S. cerevisiae deletion strains, locus YFR019W, strain FAB1, stronger effect = lower value
[28] = S. cerevisiae deletion strains, locus YFR028C, strain CDC14, stronger effect = lower value
[29] = S. cerevisiae deletion strains, locus YGR040W, strain KSS1, stronger effect = lower value
[30] = S. cerevisiae deletion strains, locus YGR052W, strain FMP48, stronger effect = lower value
[31] = S. cerevisiae deletion strains, locus YGR092W, strain DBF2, stronger effect = lower value
[32] = S. cerevisiae deletion strains, locus YHR079C, strain IRE1, stronger effect = lower value
[33] = S. cerevisiae deletion strains, locus YHR082C, strain KSP1, stronger effect = lower value
[34] = S. cerevisiae deletion strains, locus YHR205W, strain SCH9, stronger effect = lower value
[35] = S. cerevisiae deletion strains, locus YIL147C, strain SLN1, stronger effect = lower value
[36] = S. cerevisiae deletion strains, locus YJL095W, strain BCK1, stronger effect = lower value
[37] = S. cerevisiae deletion strains, locus YJL128C, strain PBS2, stronger effect = lower value
[38] = S. cerevisiae deletion strains, locus YJL157C, strain FAR1, stronger effect = lower value
[39] = S. cerevisiae deletion strains, locus YJR016C, strain ILV3, stronger effect = lower value
[40] = S. cerevisiae deletion strains, locus YJR066W, strain TOR1 (second series), stronger effect = lower value
[41] = S. cerevisiae deletion strains, locus YJR066W, strain TOR1, stronger effect = lower value
[42] = S. cerevisiae deletion strains, locus YKL048C, strain ELM1, stronger effect = lower value
[43] = S. cerevisiae deletion strains, locus YKL067W, strain YNK1, stronger effect = lower value
[44] = S. cerevisiae deletion strains, locus YKL101W, strain HSL1, stronger effect = lower value
[45] = S. cerevisiae deletion strains, locus YKL193C, strain SDS22, stronger effect = lower value
[46] = S. cerevisiae deletion strains, locus YKL203C, strain TOR2, stronger effect = lower value
[47] = S. cerevisiae deletion strains, locus YLR113W, strain HOG1, stronger effect = lower value
[48] = S. cerevisiae deletion strains, locus YLR133W, strain CKI1, stronger effect = lower value
[49] = S. cerevisiae deletion strains, locus YLR403W, strain SFP1, stronger effect = lower value
[50] = S. cerevisiae deletion strains, locus YML070W, strain DAK1, stronger effect = lower value
[51] = S. cerevisiae deletion strains, locus YMR001C, strain CDC5, stronger effect = lower value
[52] = S. cerevisiae deletion strains, locus YMR205C, strain PFK2 (second series), stronger effect = lower value
[53] = S. cerevisiae deletion strains, locus YMR277W, strain FCP1, stronger effect = lower value
[54] = S. cerevisiae deletion strains, locus YNL006W, strain LST8, stronger effect = lower value
[55] = S. cerevisiae deletion strains, locus YNL020C, strain ARK1, stronger effect = lower value
[56] = S. cerevisiae deletion strains, locus YNL161W, strain CBK1, stronger effect = lower value
[57] = S. cerevisiae deletion strains, locus YNL183C, strain NPR1, stronger effect = lower value
[58] = S. cerevisiae deletion strains, locus YNL207W, strain RIO2, stronger effect = lower value
[59] = S. cerevisiae deletion strains, locus YNL222W, strain SSU72, stronger effect = lower value
[60] = S. cerevisiae deletion strains, locus YNL307C, strain MCK1 (second series), stronger effect = lower value
[61] = S. cerevisiae deletion strains, locus YOL078W, strain AVO1, stronger effect = lower value
[62] = S. cerevisiae deletion strains, locus YOL136C, strain PFK27, stronger effect = lower value
[63] = S. cerevisiae deletion strains, locus YOR061W, strain CKA2, stronger effect = lower value
[64] = S. cerevisiae deletion strains, locus YOR119C, strain RIO1, stronger effect = lower value
[65] = S. cerevisiae deletion strains, locus YOR231W, strain MKK1, stronger effect = lower value
[66] = S. cerevisiae deletion strains, locus YOR329C, strain SCD5, stronger effect = lower value
[67] = S. cerevisiae deletion strains, locus YPL031C, strain PHO85, stronger effect = lower value
[68] = S. cerevisiae deletion strains, locus YPL153C, strain RAD53, stronger effect = lower value
[69] = S. cerevisiae deletion strains, locus YPL204W, strain HRR25, stronger effect = lower value
[70] = S. cerevisiae deletion strains, locus YPL209C, strain IPL1, stronger effect = lower value
[71] = S. cerevisiae deletion strains, locus YPL256C, strain CLN2, stronger effect = lower value
[72] = S. cerevisiae deletion strains, locus YPR025C, strain CCL1, stronger effect = lower value
[73] = S. cerevisiae deletion strains, locus YPR106W, strain ISR1, stronger effect = lower value
[74] = S. cerevisiae deletion strains, locus YPR111W, strain DBF20, stronger effect = lower value
[75] = S. cerevisiae deletion strains, strain NNK1, stronger effect = lower value
[76] = S. cerevisiae deletion strains, strain TSCII, stronger effect = lower value

Measured: normalized growth

CC(=O)c1cnn(-c2ccccc2)c1C
inactive: S. cerevisiae deletion strains, locus YAL013W, strain DEP1, stronger effect = lower value 0.979 | S. cerevisiae deletion strains, locus YBR229C, strain ROT2, stronger effect = lower value 0.984 | S. cerevisiae deletion strains, locus YCL061C, strain MRC1, stronger effect = lower value 0.992 | [1] 0.985 | S. cerevisiae deletion strains, locus YDL134C, strain PPH21, stronger effect = lower value 1.01 | S. cerevisiae deletion strains, locus YDR150W, strain NUM1, stronger effect = lower value 0.925 | S. cerevisiae deletion strains, locus YEL061C, strain CIN8, stronger effect = lower value 1 | S. cerevisiae deletion strains, locus YGR078C, strain PAC10, stronger effect = lower value 0.995 | [2] 0.945 | S. cerevisiae deletion strains, locus YHR087W, strain rtc3, stronger effect = lower value 0.99 | S. cerevisiae deletion strains, locus YJR043C, strain POL32, stronger effect = lower value 0.994 | [3] 1 | S. cerevisiae deletion strains, locus YLR039C, strain RIC1, stronger effect = lower value 1 | S. cerevisiae deletion strains, locus YLR058C, strain SHM2 (second series), stronger effect = lower value 0.998 | S. cerevisiae deletion strains, locus YLR085C, strain ARP6, stronger effect = lower value 0.963 | S. cerevisiae deletion strains, locus YLR262C, strain YPT6, stronger effect = lower value 1.01 | S. cerevisiae deletion strains, locus YML094W, strain GIM5, stronger effect = lower value 0.948 | S. cerevisiae deletion strains, locus YMR219W, strain ESC1, stronger effect = lower value 0.997 | [4] 0.922 | S. cerevisiae deletion strains, locus YMR307W, strain GAS1, stronger effect = lower value 0.957 | [5] 0.981 | S. cerevisiae deletion strains, locus YNL298W, strain CLA4 (second series), stronger effect = lower value 1 | [6] 0.997 | S. cerevisiae deletion strains, locus YNR030W, strain Alg12, stronger effect = lower value 1 | S. cerevisiae deletion strains, locus YOL006C, strain TOP1, stronger effect = lower value 0.983 | S. cerevisiae deletion strains, locus YPL055C, strain LGE1, stronger effect = lower value 0.848 | [7] 0.984 | S. cerevisiae deletion strains, locus YPR135W, strain CTF4, stronger effect = lower value 0.944 | S. cerevisiae strains, strain wild type, stronger effect = lower value 0.997

Cc1c(C(=O)N(Cc2ccccc2)Cc2cccs2)cnn1-c1ccc(Cl)cc1
inactive: [8] 0.992 | [9] 0.989 | [10] 0.984 | [11] 0.981 | [12] 0.981 | [13] 0.998 | [14] 0.985 | [1] 0.99 | [15] 0.985 | [16] 0.976 | [17] 0.947 | [18] 1 | [19] 0.987 | [20] 0.996 | [21] 0.946 | [22] 0.94 | [23] 0.957 | [24] 0.986 | [25] 0.988 | [26] 0.99 | [27] 0.963 | [28] 0.981 | [29] 0.938 | [30] 1.03 | [31] 0.967 | [2] 0.934 | [32] 0.953 | [33] 1.03 | [34] 0.919 | [35] 0.997 | [36] 0.945 | [37] 0.967 | [38] 0.935 | [39] 0.982 | [40] 0.883 | [41] 1.02 | [42] 0.97 | [43] 0.968 | [44] 0.94 | [45] 0.982 | [46] 0.997 | [47] 0.925 | [48] 0.936 | [49] 0.915 | [50] 0.926 | [51] 0.987 | [52] 0.944 | [53] 0.989 | [54] 1.01 | [55] 0.945 | [56] 0.995 | [57] 0.995 | [58] 0.989 | [59] 0.99 | [60] 0.95 | [61] 0.989 | [62] 0.926 | [63] 0.95 | [64] 1 | [65] 0.888 | [66] 0.99 | [67] 0.962 | [68] 0.926 | [69] 0.931 | [70] 0.988 | [71] 0.922 | [72] 0.99 | [73] 0.974 | [74] 0.972 | [75] 0.986 | [76] 0.973

Cc1c(-c2ccnn2C(=O)c2ccco2)cnn1-c1ccccc1
active: [2] 0.739 | [47] 0.799 | [71] 0.825
inactive: [8] 0.954 | [9] 0.957 | [10] 0.958 | [11] 0.954 | [12] 0.957 | [13] 0.964 | [14] 0.93 | [1] 0.978 | [15] 0.954 | [16] 0.953 | [17] 0.904 | [18] 0.982 | [19] 0.952 | [20] 0.953 | [21] 0.861 | [22] 0.925 | [23] 0.915 | [24] 0.936 | [25] 0.954 | [26] 0.959 | [27] 0.945 | [28] 0.94 | [29] 0.872 | [30] 0.966 | [31] 0.917 | [32] 0.909 | [33] 0.953 | [34] 0.909 | [35] 0.958 | [36] 0.842 | [37] 0.908 | [38] 0.916 | [39] 0.962 | [40] 0.828 | [41] 0.89 | [42] 0.972 | [43] 0.908 | [44] 0.894 | [45] 0.959 | [46] 0.965 | [48] 0.917 | [49] 0.873 | [50] 0.895 | [51] 0.953 | [52] 0.939 | [53] 0.938 | [54] 0.953 | [55] 0.931 | [56] 0.974 | [57] 0.953 | [58] 0.958 | [59] 0.943 | [60] 0.894 | [61] 0.958 | [62] 0.898 | [63] 0.909 | [64] 0.919 | [65] 0.885 | [66] 0.974 | [67] 0.858 | [68] 0.873 | [69] 0.851 | [70] 0.969 | [72] 0.957 | [73] 0.957 | [74] 0.917 | [75] 0.964 | [76] 0.94

C[C@@H]1O[C@H](C[N+](C)(C)C)CS1
inactive: S. cerevisiae deletion strains, locus YAL040C, strain CLN3, stronger effect = lower value 1.02 | S. cerevisiae deletion strains, locus YCL061C, strain MRC1 (second series), stronger effect = lower value 1.01 | S. cerevisiae deletion strains, locus YDR363W, strain ESC2, stronger effect = lower value 1.03 | S. cerevisiae deletion strains, locus YER002W, strain NOP16, stronger effect = lower value 0.997 | [3] 1.02 | [4] 1.01 | [5] 1.01 | S. cerevisiae deletion strains, locus YNL175C, strain NOP13, stronger effect = lower value 1.01 | S. cerevisiae deletion strains, locus YNL197C, strain WHI3, stronger effect = lower value 1.01 | S. cerevisiae deletion strains, locus YNL224C, strain SQS1, stronger effect = lower value 0.993 | [6] 1.02 | S. cerevisiae deletion strains, locus YOR083W, strain WHI5 (second series), stronger effect = lower value 1.05 | [7] 1.01

CC(C)(CO)[C@@H](O)C(=O)NCCCO
inactive: [2] 1.09 | [32] 0.97 | [36] 1.01 | [41] 0.936 | [47] 0.968 | [57] 0.932 | [65] 0.998 | [71] 0.988
